The full ranking holds about 25,000 sequences; the median of “ln(normalized median fluorescence intensity)” is about 6.7, and the highest 2% start at about 10. The sample holds the highest values, similar sequences and a random draw of the others, so the mix is not that of the screen.
Test system: PfHDP1 homeodomain (GST-tagged)
Assay: gcPBM binding intensity (ln(normalized median fluorescence intensity)); higher = stronger DNA binding
Summary of the method: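 GST-fused DNA-binding domains of P. falciparum, expressed in E. coli, were applied at about 25 μg on average for 1 h to an Agilent 4 × 180k array of primer-extended double-stranded 36-bp intergenic genomic probes and negative controls. Binding intensity is the highest Masliner-normalised natural-log median intensity across replicate spots of either probe orientation, measured with Alexa488 anti-GST antibody and a 488 nm scan.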

**Q.** With “TATAATAATAATGATAGTACGTATGAGTTCAAGAAA [XGTACX_site4918]” as the sequence, how does the “gcPBM binding intensity (ln)” value read?
**A.** The value was 6.34.

**Q.** For AGGTATATATTACAAGTGCACTGTAAAATTAAAATT, which “gcPBM binding intensity (ln)” value is on record?
**A.** Its value is 10.5.

**Q.** Which “gcPBM binding intensity (ln)” value does the source give for “TCCGTATAATTTTGCACACGAATATAAATTTGATAA [CACACA_site136]” here?
**A.** Its value is 10.9.

**Q.** “TTTATATTATTATATCTTATTAATTATTTATCATTT [TGCATGCA_negctrl_site73]” was tested. Which “gcPBM binding intensity (ln)” value did it give?
**A.** Its value is 6.23.

**Q.** With “TACATATATTATTGCACACATATAAAATACCCCCAA [CACACA_site3895]” as the sequence, how does the “gcPBM binding intensity (ln)” value read?
**A.** Its value is 10.8.

**Q.** For “ACAAAACTTTTAAGAACACACAAAAATGTACTATCG [CACACA_site7245]”, which “gcPBM binding intensity (ln)” value is on record?
**A.** The value was 6.17.

**Q.** How did the “gcPBM binding intensity (ln)” value turn out when “AAAAAAAATTAATTAGTGCAAAATATATACAAAATA [GTGCAC_site9762]” was run?
**A.** Its value is 10.4.

**Q.** How did the “gcPBM binding intensity (ln)” value turn out when “TTTCTAATTTATATCACACACATATATTTATAGTAA [CACACA_site6280]” was run?
**A.** Its value is 6.53.

**Q.** Which “gcPBM binding intensity (ln)” value does the source give for “CTTATATTAATTATTACACACATATTTATAAATGCA [CACACA_site6501]” here?
**A.** Its value is 6.66.

**Q.** “ATTCTATTATCCTTTGCACACAAAATAAATGAAAAA [CACACA_site3030]” was tested. Which “gcPBM binding intensity (ln)” value did it give?
**A.** Its value is 9.63.

**Q.** “TACAATTTAAAACACACACACAATAATACATATATA [CACACA_site1251]” was tested. Which “gcPBM binding intensity (ln)” value did it give?
**A.** Its value is 6.89.

**Q.** For “TAAAAAATAAATATATGTACATATTTATTTTTTTTT [XGTACX_site850]”, which “gcPBM binding intensity (ln)” value is on record?
**A.** The value was 6.19.

**Q.** For “AAAAAAAAAATATACACACACATATATATATATATA [CACACA_site3404]”, which “gcPBM binding intensity (ln)” value is on record?
**A.** The value was 9.35.

**Q.** For “ATGTCAAACATTTGCACACAAAAAAATAAAAATTAA [CACACA_site692]”, which “gcPBM binding intensity (ln)” value is on record?
**A.** The value was 10.6.

**Q.** For “AAAATTAAACTCACACCACACACAAAAAAAAAAAAA [CACACA_site8131]”, which “gcPBM binding intensity (ln)” value is on record?
**A.** The value was 6.32.

**Q.** For “GCACTAAAAAAATAAACACACAGATTTATATAATAT [CACACA_site1381]”, which “gcPBM binding intensity (ln)” value is on record?
**A.** Its value is 6.5.

**Q.** Which “gcPBM binding intensity (ln)” value does the source give for “TGAAATTTGTTATATGCATGTAAAATATTACGACGA [TGCATGCA_site201]” here?
**A.** Its value is 6.59.

**Q.** “ATTTATATTACCCTTGCATGTAGGTGCAATTTTTTT [TGCATGCA_site757]” was tested. Which “gcPBM binding intensity (ln)” value did it give?
**A.** The value was 10.5.

**Q.** How did the “gcPBM binding intensity (ln)” value turn out when ATTTTTTTCTTAGGAGTGCACTTATATTTATTTTAT was run?
**A.** Its value is 10.3.

**Q.** With “AGAATTAAAAACAGTTGTACAAAAAGTTGTATAAAT [XGTACX_site411]” as the sequence, how does the “gcPBM binding intensity (ln)” value read?
**A.** The value was 7.41.

**Q.** How did the “gcPBM binding intensity (ln)” value turn out when “TTCAAAACTTAAAATCGTACAAGACAATTATTATAT [XGTACX_site6626]” was run?
**A.** The value was 6.32.

**Q.** Which “gcPBM binding intensity (ln)” value does the source give for “TAAATTTTAATATGCACACAAAATGTTATATTAAAA [CACACA_site4366]” here?
**A.** Its value is 9.86.

**Q.** With “TGTAGAAATGGGTGCACACACATATATAATATATAT [CACACA_site2507]” as the sequence, how does the “gcPBM binding intensity (ln)” value read?
**A.** Its value is 10.7.

**Q.** For “AATGTATATATGTAATGTACATATATAATGTATATA [XGTACX_site6510]”, which “gcPBM binding intensity (ln)” value is on record?
**A.** Its value is 6.6.

**Q.** “ATATTTTATTTATATACACACACATATATATATTAT [CACACA_site8177]” was tested. Which “gcPBM binding intensity (ln)” value did it give?
**A.** Its value is 7.22.

**Q.** How did the “gcPBM binding intensity (ln)” value turn out when “TATACATATGAAAATACACACATACATACAGATATA [CACACA_site5002]” was run?
**A.** Its value is 6.64.

**Q.** With “CATATTTATAAATATAAACACACAACATTATATGCA [CACACA_site9065]” as the sequence, how does the “gcPBM binding intensity (ln)” value read?
**A.** Its value is 6.82.

**Q.** With “GAGAAATGGGGACACACACACATATTATATATATAT [CACACA_site4943]” as the sequence, how does the “gcPBM binding intensity (ln)” value read?
**A.** The value was 8.53.

**Q.** For “TTAAACTTGTTTTGGATGCACTATATAATTCATTTT [GTGCAC_site9549]”, which “gcPBM binding intensity (ln)” value is on record?
**A.** Its value is 7.2.

**Q.** “TATCCTTATATTTGCACACACACACTAGAAAATGAA [CACACA_site4714]” was tested. Which “gcPBM binding intensity (ln)” value did it give?
**A.** The value was 10.7.

**Q.** “TTTTTTTTTTTATGTGCACACAAAAGATGCTTATAT [CACACA_site2347]” was tested. Which “gcPBM binding intensity (ln)” value did it give?
**A.** Its value is 10.7.

**Q.** How did the “gcPBM binding intensity (ln)” value turn out when “ATATTACACATATATGCACACATTGTAGTTATTTAT [CACACA_site8843]” was run?
**A.** Its value is 8.92.

**Q.** With “TTGTTTTCACCAAATACACACAAGCATACACCCCAT [CACACA_site2717]” as the sequence, how does the “gcPBM binding intensity (ln)” value read?
**A.** The value was 7.34.

**Q.** With “TATTATTTACTTATTGCACACATATAAAATATATTT [CACACA_site9017]” as the sequence, how does the “gcPBM binding intensity (ln)” value read?
**A.** The value was 10.2.

**Q.** With TTTAACATTTCAGATGTGCACATTTTCCGAACCAGT as the sequence, how does the “gcPBM binding intensity (ln)” value read?
**A.** The value was 10.9.

**Q.** With “TTTATTTATATTTATACACACAAACATAATACTACT [CACACA_site7039]” as the sequence, how does the “gcPBM binding intensity (ln)” value read?
**A.** Its value is 6.82.

**Q.** “CATGTGCATATTAAATGTACATATATACATATATAC [XGTACX_site857]” was tested. Which “gcPBM binding intensity (ln)” value did it give?
**A.** The value was 10.2.

**Q.** With TATAAGGCAATAATAGTGCACTAAGATATATAATGA as the sequence, how does the “gcPBM binding intensity (ln)” value read?
**A.** The value was 10.7.

**Q.** Which “gcPBM binding intensity (ln)” value does the source give for ATGATATGCAATTTAGTGCATAACAAAATTGGTATA here?
**A.** Its value is 10.5.

**Q.** For “GAATGCCTTGAAAATAGTACAATTAAGAAAAAATAC [XGTACX_site8002]”, which “gcPBM binding intensity (ln)” value is on record?
**A.** The value was 6.53.

**Q.** “ATTTTATTTTTTAATAGTACTCATTTTTTATGTGAA [XGTACX_site5494]” was tested. Which “gcPBM binding intensity (ln)” value did it give?
**A.** Its value is 6.48.

**Q.** “TATATATATGAGTATACACACCTGATAAAGGTATAT [CACACA_site5462]” was tested. Which “gcPBM binding intensity (ln)” value did it give?
**A.** The value was 6.87.

**Q.** “ACATCATAAAATTTATGTACACATTTTTAATTATAC [XGTACX_site7759]” was tested. Which “gcPBM binding intensity (ln)” value did it give?
**A.** Its value is 6.51.

**Q.** For TTTTTTGTTAAGTTGGTGCAAACAATAGTTATTGAC, which “gcPBM binding intensity (ln)” value is on record?
**A.** Its value is 10.7.

**Q.** For “AACATGCAAACATGCACACAGAAAAAAAAAATATAT [CACACA_site1565]”, which “gcPBM binding intensity (ln)” value is on record?
**A.** Its value is 9.37.

From the supplement of paper PMC11417369
